Test results: PubChem BioAssay AID1159580 (chemical genetic matrix, 2015)
Several values for one entry are separate records, joined by “and”; a condition that tells them apart may be missing. Equal entries are not always repeated. Out of some 5,500 compounds screened, about 2,000 (36%) were called active. Roughly 18% stayed inconclusive and do not appear here. Rule as the data show it: active = normalized growth mostly below about 0.91 (no sharp cut-off); inconclusive = no clear call, values can overlap the other calls; inactive = mostly above about 0.92. The list shows a part of the results.

Assay: chemical genetic growth profiling, strain panel (AID 1159580);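 also: tested at 20 µM; growth read once vehicle control cultures reached saturation at 30 °C; 1 = growth at the plate median or of vehicle wells; lower values mean less growth of the strain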
Conditions: S. cerevisiae deletion strains, growth OD

Measured: normalized growth

COc1nc(NC(C)C)nc(NC(C)C)n1
inactive: locus YAL013W, strain DEP1, active compounds read low 1.01 | locus YAL021C, strain ccr4, active compounds read low 0.991 | locus YAL026C, strain drs2, active compounds read low 1.04 | locus YAL030W, strain snc1, active compounds read low 1.02 | locus YBL061C, strain skt5, active compounds read low 1.03 | locus YBR009C, strain hhf1, active compounds read low 1.06 | locus YBR021W, strain FUR4, active compounds read low 1.04 | locus YBR023C, strain chs3, active compounds read low 1.03 | locus YBR171W, strain sec66, active compounds read low 1.02 | locus YBR229C, strain ROT2, active compounds read low 0.999 | locus YBR231C, strain swc5, active compounds read low 1.02 | locus YBR279W, strain paf1, active compounds read low 1.01 | locus YCL011C, strain gbp2, active compounds read low 1.02 | locus YCL016C, strain dcc1, active compounds read low 1.01 | locus YCL029C, strain bik1, active compounds read low 1.02 | locus YCL069W, strain vba3, active compounds read low 1.01 | locus YCR088W, strain abp1, active compounds read low 1.02 | locus YDL005C, strain med2, active compounds read low 1.02 | locus YDL035C, strain GPR1, active compounds read low 1.02 | locus YDL040C, strain nat1, active compounds read low 1 | locus YDL074C, strain BRE1, active compounds read low 1.05 | locus YDL101C, strain DUN1, active compounds read low 1.02 | locus YDL134C, strain PPH21, active compounds read low 1 | locus YDL185W, strain tfp1, active compounds read low 1.03 | locus YDL192W, strain arf1, active compounds read low 1.03 | locus YDR001C, strain nth1, active compounds read low 1.02 | locus YDR069C, strain doa4, active compounds read low 1.02 | locus YDR101C, strain arx1, active compounds read low 1.01 | locus YDR137W, strain rgp1, active compounds read low 1.02 | locus YDR150W, strain NUM1, active compounds read low 1.01 | locus YDR159W, strain sac3, active compounds read low 1.07 | locus YDR162C, strain NBP2, active compounds read low 1.01 | locus YDR195W, strain ref2 0.995 | locus YDR297W, strain sur2, active compounds read low 1.03 | locus YDR318W, strain mcm21, active compounds read low 1.02 | locus YDR334W, strain swr1, active compounds read low 1.01 | locus YDR335W, strain msn5, active compounds read low 1.01 | locus YDR388W, active compounds read low 1.03 | locus YDR392W, strain spt3, active compounds read low 1.01 | locus YDR502C, strain sam2, active compounds read low 1.02 | locus YEL003W, strain gim4, active compounds read low 1.02 | locus YEL037C, strain rad23, active compounds read low 1.02 | locus YEL061C, strain CIN8 (second series), active compounds read low 1.03 | locus YEL061C, strain CIN8, active compounds read low 1 | locus YER015W, strain faa2, active compounds read low 1.02 | locus YER016W, strain bim1, active compounds read low 1.01 | locus YER110C, active compounds read low 1.02 | locus YER111C, strain swi4, active compounds read low 1.02 | locus YER155C, strain BEM2 (second series), active compounds read low 1.03 | locus YER155C, strain BEM2, active compounds read low 1.01 | locus YER167W, strain BCK2, active compounds read low 1.01 | locus YFR010W, strain ubp6, active compounds read low 1.03 | locus YGL078C, strain dbp3, active compounds read low 1.01 | locus YGL086W, strain mad1, active compounds read low 1.01 | locus YGL167C, strain pmr1, active compounds read low 1.02 | locus YGL173C, strain kem1, active compounds read low 1.04 | locus YGL227W, strain vid30, active compounds read low 1.04 | locus YGL240W, strain doc1, active compounds read low 1.02 | locus YGL248W, strain PDE1, active compounds read low 1.01 | locus YGL253W, strain hxk2, active compounds read low 1.03 | locus YGR078C, strain PAC10, active compounds read low 1.02 | locus YGR135W, strain pre9, active compounds read low 1.02 | locus YGR229C, strain SMI1, active compounds read low 1.02 | locus YGR252W, strain gcn5, active compounds read low 1.05 | locus YHR013C, strain ard1, active compounds read low 1.03 | locus YHR027C, strain rpn1, active compounds read low 1.03 | locus YHR030C, strain SLT2, active compounds read low 1.01 and 1.07 | locus YHR079C, strain IRE1 (second series), active compounds read low 1.02 | locus YHR079C, strain IRE1, active compounds read low 1.03 | locus YHR094C, strain hxt1, active compounds read low 1.01 | locus YHR129C, strain ARP1, active compounds read low 1.01 | locus YHR142W, strain chs7, active compounds read low 1.04 | locus YHR200W, strain rpn10, active compounds read low 1.01 | locus YIL066C, strain RNR3, active compounds read low 1.02 | locus YIL073C, strain SPO22, active compounds read low 1.08 | locus YIL125W, strain kgd1, active compounds read low 1.01 | locus YIR030C, strain dcg1, active compounds read low 1.01 | locus YJL092W, strain hpr5, active compounds read low 1.02 | locus YJL095W, strain BCK1 (second series), active compounds read low 1.04 | locus YJL095W, strain BCK1, active compounds read low 1.01 and 1.06 | locus YJL115W, strain asf1, active compounds read low 1.02 | locus YJL129C, strain trk1, active compounds read low 1.02 | locus YJL134W, strain LCB3, active compounds read low 1.01 | locus YJL154C, strain vps35, active compounds read low 1.01 | locus YJL164C, strain tpk1, active compounds read low 1.01 | locus YJL166W, strain qcr8, active compounds read low 1.03 | locus YJL168C, strain set2, active compounds read low 1.02 | locus YJL187C, strain SWE1 (second series), active compounds read low 1.01 | locus YJL187C, strain SWE1, active compounds read low 1 | locus YJR043C, strain POL32, active compounds read low 1.03 | locus YJR066W, strain TOR1, active compounds read low 1
